# Compounds with a hit are over-represented: about 0.45% of the library has one in this group of screens.
# EPAC1 antag: EPAC1 (human) antagonism; O95398; EPAC1 GEF assay, Rap1b-BODIPY-GDP exchange fluorescence; AID 720709; actives 0.14% (n = 360,000); Potency, µM (titrated, usually from 115 µM), actives largely listed as inhibitors; note: nearly all actives have a fitted effect of over 50% in size
# USP1 inh: inhibitors of human USP1/UAF1 deubiquitinase; recombinant USP1/UAF1, Ub-Rhodamine cleavage fluorescence; Potency, µM (doses to about 57.1 µM), most hits filed as inhibitors; actives 0.23% (n = 390,000); note: nearly all actives have a fitted effect of over 60% in size
#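 USP1/UAF1 complex at 1 nM was preincubated with compound for 15 min at room temperature, then Ub-Rho substrate (150nM final) was added. Fluorescence (480/540 nm) was read kinetically, 6 reads every 60 seconds.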
# EPAC1 agonist: EPAC1 (human) agonism; O95398; EPAC1 agonist qHTS, biochemical assay; response scale: 100% = response to 6.5 mM cAMP; Potency, µM (series often up to 154 µM), hits mostly activators; actives 0.073% (n = 360,000); note: nearly all actives have a fitted effect of over 60% in size
#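 Normalized to 6.5 mM cAMP, activity reflects EPAC1-catalysed release of BODIPY-GDP from Rap1B, followed kinetically over 30 min at 480 nm excitation, 540 nm emission. Reaction contained 100 nM EPAC1, 250 nM Rap1B-BODIPY-GDP, 50 uM GDP.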
# EPAC2 agonist: activates human EPAC2 exchange factor; Q8WZA2; EPAC2 activation, biochemical qHTS; response scale: 100% = 6.5 mM cAMP response; Potency, µM (series often up to 154 µM), hits mostly activators; actives 0.079% (n = 360,000); note: nearly all actives have a fitted effect of over 50% in size
#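 Fluorescence exchange assay: 100 nM EPAC2 with 250 nM RAP1B-BODIPY-GDP and 50 uM GDP; compounds tested as a concentration-titration series (qHTS). Loss of Rap1-bound BODIPY-GDP fluorescence read at 480/540 nm; data normalized to 6.5 mM cAMP.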
# EPAC2 antag: EPAC2 (human) antagonism | Q8WZA2 | Potency, µM (titrated, usually from 114 µM), hits mostly inhibitors | actives 0.18% (n = 360,000) | EPAC2 GEF exchange of Rap1B-BODIPY-GDP, fluorescence; note: nearly all actives have a fitted effect of over 45% in size
# A number is an active result; – = inactive; ? = inconclusive; · = not tested or not shown. Calls come from the whole dose curve; as a rule, active = well fitted curve in the direction sought with a large enough effect; inconclusive = small, poorly fitted or top-dose-only effect, or another doubt; inactive = no such curve, though single readings can be large; an effect the other way counts as inactive or inconclusive.
SMILES,EPAC1 antag,USP1 inh,EPAC1 agonist,EPAC2 agonist,EPAC2 antag
O=C(NCc1ccccc1)C(=O)NCC(c1ccc2c(c1)OCO2)N1CCOCC1 (configuration not stated),·,–,·,·,·
CC1=C(C(=O)OCc2ccc3c(c2)OCO3)C(c2ccccc2)NC(=O)N1 (configuration not stated),–,–,–,100µM,–
CCc1noc(C)c1C(=O)Nc1nc2c(C)cc(C)cc2s1,–,–,89µM,–,–
CCC(C)(C)C1CCc2c(sc(NC(=O)c3ccccc3C(=O)O)c2C#N)C1 (configuration not stated),79.4µM,?,–,–,–
COc1cc2c(cc1OC)C(=O)C(c1ccc3c(c1)OCO3)CC2 (configuration not stated),–,–,–,–,–
O=C(O)CCCN1C(=O)/C(=C\c2ccccc2OCc2ccccc2)SC1=S,50µM,?,–,–,?
CN(C1CCCCC1)S(=O)(=O)c1ccc(F)c(C(=O)Nc2ccc(C(F)(F)F)cc2)c1,·,–,·,·,·
CCOc1cc2c(C#N)c(N3CCCC3)nc(N)c2c(N)n1,–,–,–,–,–
CCOC(=O)c1cccc(NC(=O)C2CCN(S(=O)(=O)c3cn(C)cn3)CC2)c1,·,–,·,·,·
CN(C)c1ccc(C(CNC(=O)c2ccccc2Cl)N2CCCC2)cc1 (configuration not stated),·,–,·,·,·
CC(=O)c1cccc(NC(=O)C2CCCN(c3nnc(-n4cccc4)s3)C2)c1 (configuration not stated),·,–,·,·,·
CCOc1ccc(N=C2NC(=O)S/C2=C\c2ccc(Cl)cc2)cc1,–,–,–,–,–
Cc1c(C)c2ccc(OCC(=O)Nc3ccc(S(N)(=O)=O)cc3)c(C)c2oc1=O,71µM,–,–,–,–
COC(=O)c1cc2c(C)c(C)c3ccccn3c-2c1C(=O)OC,–,?,–,–,–
COc1cccc(Cn2c(=O)c3ccccc3n3nc(C)cc23)c1,–,–,–,–,50µM
CCN(c1ccccc1)c1nc(=O)c2cccnc2s1,–,–,–,–,–
Nc1nc2c(nc(Br)n2[C@@H]2O[C@@H]3COP(=O)(O)O[C@H]3[C@H]2O)c(=O)[nH]1,–,–,–,–,–
COc1ccc2ccccc2c1C1CC(=O)N2CN(C3CCCCC3)CSC2=C1C#N (configuration not stated),–,?,–,–,–
Oc1sc(C=Nc2ccccc2)c2ccccc12,–,28.2µM,–,?,–
Nc1nnc2c(n1)CCCC2,–,16µM,–,–,–
Cn1c(=O)c(Nc2ccc(Cl)cc2)c2c3c(cccc31)C(=O)c1ccccc1-2,–,10µM,?,112µM,–
CC(C)c1ccc(NC(=O)Cn2c(=O)n(Cc3nc(-c4ccccc4)no3)c(=O)c3cc4c(cc32)OCO4)cc1,·,–,·,·,·
CCOC(=O)/C(C#N)=C\c1cc(C)n(-c2ccccc2)c1C,–,–,–,–,–
COc1cc2c(cc1OC)C(=O)C(Br)CC2 (configuration not stated),44.7µM,14.1µM,–,–,28.2µM
Cc1cc(S(=O)(=O)N2CCN(CC(=O)N(C)Cc3ccccc3)CC2)ccc1Br,–,–,63µM,–,–
SMILES,EPAC1 antag,USP1 inh,EPAC1 agonist,EPAC2 agonist,EPAC2 antag
Cc1ccc(NC(=O)NNS(=O)(=O)c2ccc(Br)cc2)cc1,–,–,–,–,–
N=C1/C(=C/c2coc3ccccc3c2=O)C(=O)N=C2SC(c3ccco3)=NN12,–,–,89µM,100µM,–
O=C1C(Nc2ccccc2)=C(N2CCCCC2)C(=O)c2ccccc21,–,25µM,–,–,–
CCOc1ccccc1CNS(=O)(=O)c1ccc2c(c1)CCCN2C(C)=O,·,–,·,·,·
O=S(=O)(c1ccc(Br)cc1Cl)N1CCN(CCO)CC1,–,–,–,–,–
COCCCNc1c2c3c(cccc3[nH]c1=O)C(=O)c1ccccc1-2,–,4.5µM,100µM,100µM,–
O=C(Nc1ccccc1N1CCOCC1)c1cccc2c(Br)cccc12,–,–,–,–,14µM
CN(C)c1ccc(N=C/C=C2\N(C)c3ccccc3C2(C)C)cc1,–,–,–,–,–
CN(C)c1ccc(/C=C/c2ccc3ccccc3[n+]2C)cc1,–,–,–,–,?
Cc1nn(-c2ccccc2)c2sc(C(=O)Nc3cccc(Br)c3)cc12,·,–,·,·,·
CC(=O)N1CCn2c3c(c(=O)c4cc(C)ccc42)CCC31 (configuration not stated),–,32µM,–,–,–
O=C1C=C(c2ccccc2)C(c2ccccc2)C1 (configuration not stated),–,–,–,–,35µM
Nc1c(C(=O)Nc2ccc(F)cc2)sc2nc(-c3cccs3)cc(C(F)(F)F)c12,·,–,·,·,·
CC(C)(C)C(=O)c1sc2nc(-c3cccs3)cc(C(F)(F)F)c2c1N,–,1.26µM,–,–,–
CC(C)(C)c1ccc(OCCC(=O)OCC(=O)Nc2ccc(N3CCOCC3)cc2)cc1,–,–,71µM,–,–
COC(=O)c1sc(-c2ccc(Cl)cc2)cc1NC(=O)c1ccccc1C(=O)O,?,–,–,–,–
O=C1CSC(=S)N1/N=C/c1cc(Br)c(O)c(Br)c1,–,18µM,–,–,–
O=C(Nc1cc(F)ccc1F)N1CCC(CN2CCCC2)CC1,·,–,·,·,·
COc1ccc(OC)c(S(=O)(=O)N2CCC(n3c(C)nc4cccnc43)CC2)c1,·,–,·,·,·
COC1OC(c2ccccc2)=C(c2cnc(N)nc2)c2ccc(F)cc21 (configuration not stated),–,·,–,–,39.8µM
CCOC(=O)c1c(-c2ccccc2)csc1NC(=O)/C(C#N)=C\c1ccc(O)c(OC)c1,–,15.8µM,–,–,?
CN1/C(=C\C=C2/SC(=S)N(CC(=O)O)C2=O)C(C)(C)c2ccccc21,–,25µM,63µM,112µM,–
Cc1cc(/C=C2\C(=N)N3N=C(c4ccco4)SC3=NC2=O)c(C)n1Cc1ccccc1,?,?,–,–,–
Cc1c(Br)c(O)c(Br)c(O)c1/C=N/n1c(-c2ccccc2)n[nH]c1=S,56µM,–,–,–,–
CC(=O)Nc1nonc1-c1nnc(SCC(=O)Nc2cc(C)ccc2C)n1-c1ccccc1,·,–,·,·,·
Cc1ccc(-n2cnc3cc(C(=O)NC4CCCCCC4)ccc32)c(C)c1,·,–,·,·,·
Cc1ccc(-n2nc3c(N4CCC(C(=O)NCCC(C)C)CC4)nnc(C)c3c2C)cc1,·,–,·,·,·
O=C1C=CC(=O)c2c(O)c(N3CCN(CCOCCO)CC3)c(Br)c(O)c21,44.7µM,2µM,–,–,–
CCCCn1c(NS(=O)(=O)c2ccccc2)c(S(=O)(=O)c2ccc(C)cc2)c2nc3ccccc3nc21,50.1µM,28.2µM,–,–,–

# Screening results (PubChem)
